Bioassay records as filed in PubChem BioAssay.
Nrf2 inh: blocks Nrf2 signaling. actives 2.1% (n = 360,000). A549 ARE-Fluc reporter, luciferase luminescence, 18-24 h. Potency, µM (highest dose often 46 µM), for inactives: at the top dose activity change, negative = inhibition, most hits filed as inhibitors; also: % is scaled to controls: 0 for no effect and ±100 for the full control effect; nearly all actives have a fitted effect of over 60% in size
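Two sequential reads on A549 ARE_Fluc cells exposed to compound for 18-24 h: a CellTiter-Fluor fluorescence read for viability, then a luciferase luminescence read for Nrf2/ARE activity.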
ELG1 repair inh: ELG1-dependent DNA repair inhibition; HEK293T ELG1-luciferase reporter, luminescence, 16 h; DNA damage induced by 5-fluorouridine; Potency, µM (titrated, usually from 46.1 µM), for the others: at the top dose activity change, negative = inhibition, most hits filed as inhibitors; actives 2.3% (n = 330,000); AID 504467; also: % is scaled to controls: 0 for no effect and ±100 for the full control effect; nearly all actives have a fitted effect of over 55% in size
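Overnight (16 hr) co-exposure of 2,000 cells/well to 5-fluorouridine and compound at 37 °C preceded detection. Luciferase was quantified via ONE-Glo luminescence; loss of signal denotes inhibition.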
Nrf2 activator: activators of Nrf2 (ARE) signaling; AREc32 ARE-luciferase reporter (MCF7-derived line), luminescence, 24 h; Potency, µM (highest dose often 46.1 µM), for the others: at the top dose activation, actives largely listed as activators; actives 0.31% (n = 410,000); also: % of control where 0% means no effect; nearly all actives have a fitted effect of over 65% in size
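Luminescent ARE reporter assay in AREc32_Fluc cells: overnight plating at 37 deg C, 24 hr compound incubation, Steady-Glo added, 30 min RT before reading.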
A549 tox: A549 cytotoxicity, counter-screen for Nrf2 inhibitors. A549 ARE-Fluc cells, CellTiter-Fluor viability, 18-24 h. Potency, µM (highest dose often 46 µM), for the others: at the top dose activity change, negative = cytotoxicity, hits mostly inhibitors. actives 0.16% (n = 390,000); also: % is scaled to controls: 0 for no effect and ±100 for the full control effect
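A549 ARE-Fluc cells in 5% FBS OPTI-MEM, 5000 cells/well, rested 2 h then exposed to compounds in concentration-response for 18-24 h at 37 °C. Viability by CellTiter-Fluor fluorescence (Ex 405/Em 525) after 30 min; luciferase luminescence (BugLite, 15 min, RT) read afterwards.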
An asterisk follows results filed as active; u = inconclusive; x = not tested or not shown; ! = not active in a repeat. Hits are enriched below; roughly 3.7% of the tested compounds scored in any of these assays. Calls follow the shape of the dose curve; as a rule, active = well fitted curve in the direction sought with a large enough effect; inconclusive = small, poorly fitted or top-dose-only effect, or another doubt; inactive = no such curve, though single readings can be large; an effect the other way counts as inactive or inconclusive. Potency is read from the fitted curve at half-maximal effect.

SMILES | Nrf2 inh | ELG1 repair inh | Nrf2 activator | A549 tox
CCc1ccc(Nc2nc3c(S(=O)(=O)c4ccc(C)cc4)nnn3c3ccsc23)cc1 | u | x | 0.5% | -11.6%
O=C(c1ccc(N2CCCCCC2)c([N+](=O)[O-])c1)N1CCC2(CC1)OCCO2 | 23.1µM* | u | -0.5% | u
COC(=O)C1=C(c2ccc(OCc3ccccc3)cc2)C[C@@H]2CC[C@H]1N2C(=O)NCc1ccccc1OC | x | x | 0.3% | x
Cc1c(N=Cc2c(O)n(Cc3ccccc3)c(=O)[nH]c2=O)c(=O)n(-c2ccccc2)n1C | 22.9% | -3.9% | -0.5% | -2.2%
O=C(c1ccc2c(c1)OCO2)N1CCC2(CC1)OCCO2 | 11.2% | 14.6% | 0.0% | 16.2%
Cc1ccc2c(Cl)cc(Cl)c(OCC(=O)N(C(C)C)C(C)C)c2n1 | u | 25.9µM* | 0.1% | -6.4%
Cc1ccc(NC(=O)C2CCCN(c3ncnc4onc(C)c34)C2)c(Cl)c1 (configuration not stated) | 25.9µM* | x | 0.8% | -11.4%
CSc1ccc(CN2CCN(c3ccccc3C)CC2)cc1 | u | -11.7% | -0.4% | 5.4%
Cc1c(N=Nc2c(O)n(Cc3ccccc3)c(=O)[nH]c2=O)c(=O)n(-c2ccccc2)n1C | 5.17µM* | u | -0.1% | 16.4µM*
CCOc1ccc(C(=O)N2CCC(c3noc(-c4ccc(S(=O)(=O)N5CCCC5)cc4)n3)CC2)cc1 | 14.6µM* | x | -0.7% | -17.2%
COc1ccc(CNCCc2c(C)[nH]c3ccc(OC(F)(F)F)cc23)c(OC)c1 | u | 1.03µM* | -1.5% | 9.1%
Cc1ccc(C(C)C)c(OCC(=O)N2CCN(Cc3nc4cc([N+](=O)[O-])ccc4n3C)CC2)c1 | u | 20.6µM* | -0.3% | 0.0%
COc1ccc(C(=O)Nc2ccc(S(=O)(=O)N(Cc3ccccc3)c3ccccc3)cc2)cc1 | 7.31µM* | x | 1.0% | -1.0%
Cc1c(NS(=O)(=O)c2ccccc2)ccc([N+](=O)[O-])c1Cl | 14.6µM* | x | 4.1% | u
COC1=CC(=O)[C@]2(C=C1OC)OC[C@@H]1Oc3c(ccc4c3C=CC(C)(C)O4)C(=O)[C@@H]12 | 0.651µM* | 1.16µM* | 5.7% | -10.0%
COc1ccc(/C=C2\Oc3cc(OC(=O)N4CCOCC4)ccc3C2=O)c(OC)c1 | u | -3.9% | -0.1% | 17.6%
C[C@@H]1O[C@@H](O[C@H]2C[C@@H](O)[C@]3(CO)[C@H]4[C@H](O)C[C@]5(C)[C@@H](C6=CC(=O)OC6)CC[C@]5(O)[C@@H]4CC[C@]3(O)C2)[C@H](O)[C@H](O)[C@H]1O | 0.0058µM* | 0.164µM* | -2.5% | u
COc1cc(CN=C(C)c2c(O)n(C)c(=O)n(C)c2=O)cc(OC)c1 | u | 13µM* | -1.0% | -2.0%
COC(=O)[C@@]12CCCCN1[C@H](c1ccc(-c3ccc(Cl)c(Cl)c3)c(OC)c1)[C@H]1C(=O)N(C)C(=O)[C@H]12 | -0.9% | -27.7% | -0.2% | -6.9%
CC1=C(O)C(=O)C=C2C1=CC=C1C2(C)CCC2(C)C3CC(C)(C(=O)O)CCC3(C)CCC12C (configuration not stated) | 18.4µM* | x | -3.4% | u
CC(C)Nc1ccc(Nc2ccccc2)cc1 | -22.9% | u | 3.3% | 0.0%
CC1OC(OC2C(O)CC(OC3C(O)CC(OC4CCC5(C)C(CCC6C5CCC5(C)C(C7=CC(=O)OC7)C(O)CC65O)C4)OC3C)OC2C)CC(O)C1O (configuration not stated) | 0.092µM* | x | 0.4% | u
CC(c1ccccc1)[n+]1ccccc1 (configuration not stated) | 18.4µM* | 3.7% | -0.7% | -3.3%
N#Cc1cccc(NC(=O)c2sc3nc4c(cc3c2N)N2CCC4CC2)c1 | x | x | 2.1% | -7.4%
COC(=O)[C@@]12CCCCN1[C@H](c1ccc(-c3ccc(Cl)c(Cl)c3)c(OC)c1)[C@@H]1C(=O)N(C)C(=O)[C@@H]12 | 20.6µM* | x | -1.3% | -13.6%
SMILES | Nrf2 inh | ELG1 repair inh | Nrf2 activator | A549 tox
N#Cc1cccc(NC(=O)CSc2nc3c(cc2C#N)N2CCC3CC2)c1 | u | x | 2.7% | 4.7%
O=C1c2ccccc2-c2c1nc1c([n+]2[O-])CCCC1 | 17.1% | u | 3.0% | 0.8%
O=[N+]([O-])c1oc2ccc3ccccc3c2c1CCO | 18.4µM* | x | 7.2% | u
O=C1NC2C(=CC(O)C(O)C2O)c2cc3c(cc21)OCO3 (configuration not stated) | 2.06µM* | x | -1.9% | u
Cc1cc(=O)oc2cc(OCC(=O)N3CCN(C(C)c4ccccc4)CC3)c(Cl)cc12 (configuration not stated) | -20.8% | 20.6µM* | -1.6% | -1.7%
O=C(c1ccc(Cl)cc1)c1cn(Cc2ccccc2)c2cc3c(cc2c1=O)OCCO3 | u | x | -0.5% | -26.8%
Cc1ccc(OCC(=O)N2CCN(CCc3ccncc3)CC2)cc1 | u | x | -0.3% | 3.6%
c1nc2nc3c(c(N4CCNCC4)n2n1)CCCC3 | 3.4% | -3.7% | -0.1% | 1.9%
Cc1oc(-c2cccc(Cl)c2)nc1CN1CCC(C(=O)NCCCN2CCN(c3ccc(F)cc3)CC2)CC1 | u | x | 5.6% | 11.3%
CCN(CC)C(=O)c1ccc(NC(=O)c2ccc(-c3nn(C)c(=O)c4ccccc34)cc2)cc1 | u | -10.8% | -1.0% | -4.0%
Cc1c(C(=O)N2CCC3(CC2)OCCO3)sc2ncnc(N3CCc4ccccc4C3)c12 | -2.9% | 20.6µM* | 3.5% | 0.7%
Cc1ccc(-n2nc3c(=O)n(CC(=O)Nc4ccccc4F)nc(C)c3c2C)c(C)c1 | u | x | 5.1% | -1.2%
CCC(C(=O)Nc1ccccc1C(=O)OC)n1nc(C)c2c(C)n(-c3ccc(C)cc3)nc2c1=O (configuration not stated) | 18.4µM* | x | -1.4% | -21.9%
CCOC(=O)[C@]12Cc3cc(OC)ccc3[C@H]1N(C(C)C)C(=O)c1cc(OC)ccc12 | x | x | -4.3% | x
CCCC1=Nc2cc(C(=O)NC3CCC(C)CC3)ccc2Sc2ccccc21 (configuration not stated) | 6.4% | x | -0.6% | -6.6%
Cc1ccc(Sc2ccc(N3CCCC(C(=O)Nc4ccc(Cl)cc4)C3)nn2)cc1 (configuration not stated) | u | x | -0.3% | -13.9%
NNC(=O)c1ccc(O)cc1 | 3.3% | 27.5% | 1.3% | -1.9%
COc1cc2c(cc1OC)-c1c(OC)c(OC)c(OC)c3ccnc(c13)C2=O | 16.1% | 6.51µM* | -1.0% | u
OCC[n+]1c2ccccc2nc2ccc(N3CCOCC3)cc21 | u | 23.1µM* | -0.6% | -19.0%
CCn1c(=O)oc2cc(NC(=O)CCl)ccc21 | u | u | u | -10.9%
O=C(C1CCCN(S(=O)(=O)c2cccc3nsnc23)C1)N1CCN(c2cccc(Cl)c2)CC1 (configuration not stated) | 20.6µM* | x | -0.5% | -15.5%
Fc1ccc(CCNCc2ccc(Cl)c(Cl)c2)cc1 | 11.6µM* | 8.3% | 0.4% | u
